Screening results from PubChem.
An excerpt weighted towards active compounds, which were near 21% of everything screened.
CHX counter: counter-screen for Shiga toxin inhibitors: cycloheximide protein synthesis inhibition; cell reporter, cycloheximide protein synthesis inhibition counterscreen; max response, %; actives 12% (n = 300,000); AID 2314; in the data active = max response mostly above about 13%, no sharp cut-off; inactive = mostly below about 14%; also: read at 38.3 µM for the half of the compounds with a filed dose
Shiga inhibitor: blocks Shiga toxin action in Vero cells. inhibition, % at 38.7 µM. Vero cells, Shiga toxin protein synthesis inhibition reporter. AID 2315. actives 9.2% (n = 290,000); in the data active = inhibition mostly above about 28%, no sharp cut-off; inactive = mostly below about 43%
NS1 function inh: inhibitors of influenza NS1 protein function | Potency, µM (doses to about 46.1 µM) | actives 0.4% (n = 270,000) | AID 2326; calls by dose curve; also: actives are rising curves; nearly all actives have a fitted effect of over 50% in size
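A cell-based growth assay was used: compounds that relieve NS1-induced slow growth of budding yeast raise OD600. Assay medium was yeast nitrogen base with ammonium sulphate and -URA supplement, pH 6.0, with 2% galactose.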
Sm TGR block: S. mansoni TGR enzyme inhibition; Q962Y6; Potency, µM (titrated, usually from 114 µM), actives largely listed as inhibitors; actives 3% (n = 360,000); purified TGR, DTNB reduction, TNB absorbance 405 nm; also: nearly all actives have a fitted effect of over 60% in size
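TGR 20 nM + NADPH 100 uM (dispensed conc.), cpd preinc 15 min RT; start with NADPH (500 uM addition) then DTNB (15 mM addition). Kinetic TNB absorbance, 405 nm filter. Four-parameter Hill fit across titration.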
Pf growth 96h: inhibits malaria parasite growth, 96 h | P. falciparum luciferase reporter growth, 96 h | Potency, µM (doses to about 28.7 µM), most hits filed as inhibitors | actives 6.9% (n = 320,000) | AID 504834
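Two-generation exposure (96 h) targets delayed-death phenotype. Reporter parasites carrying integrated firefly luciferase, in red cells at 2% hematocrit and 0.05% parasitemia final, kept at 37 C, 5% CO2; luminescence loss indicates inhibition.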
Pf growth 48h: inhibits P. falciparum growth in the first generation, 48 h. actives 5.9% (n = 310,000). Potency, µM (series often up to 28.7 µM), actives largely listed as inhibitors. P. falciparum luciferase growth in erythrocytes, 48 h
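In quantitative HTS format, infected erythrocytes bearing luciferase-reporter parasites were treated for a single generation at 37 C. Luminescence after adding detection reagent served as the growth measure.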
Hits are given with their value; 0 = inactive; ? = inconclusive; - = no result given; [ ] = dose if it differs, or a comment. Unless noted, calls follow the shape of the dose curve; as a rule, active = well fitted curve in the direction sought with a large enough effect; inconclusive = small, poorly fitted or top-dose-only effect, or another doubt; inactive = no such curve, though single readings can be large; an effect the other way counts as inactive or inconclusive.

SMILES	CHX counter	Shiga inhibitor	NS1 function inh	Sm TGR block	Pf growth 96h	Pf growth 48h
N#Cc1ccccc1S(=O)(=O)N1CCN(C(=O)C2COc3ccccc3O2)CC1 (stereo unspecified)	-	-	-	?	?	0
CCN1C(=O)[C@@H]2[C@@H](c3ccc(-c4ccc(Cl)c(Cl)c4)c(OC)c3)N3CCCC[C@@]3(C(=O)OC)[C@@H]2C1=O	-	-	-	0	?	2.6µM
COc1ccccc1/C=N/NC(=O)c1cccc(NC(=O)c2ccccc2Cl)c1	0	0	0	0	?	0
Cc1nn(-c2ccccc2)c(C)c1/C=N/NC(=O)c1cc(C2CC2)[nH]n1	13.9	0	0	0	?	0
O=C(COC(=O)c1ccc(S(=O)(=O)NCc2ccco2)cc1)Nc1ccccc1OC(F)F	67	74	0	?	0	0
CCn1c(SCc2ccccc2Cl)nc2ccccc21	35	0	0	0	0	0
Cc1cccc(C(=O)NNC(=O)c2ccc(NC(=O)C(C)(C)C)cc2)c1	30	39	0	0	0	0
CN(CC(=O)NCc1ccccc1Cl)S(=O)(=O)c1ccc2c(c1)c(=O)n(C)c(=O)n2C	-	-	-	0	-	-
CC(C)Cn1nnc2c(=O)oc3ccccc3c21	0	0	0	0	0	0
COc1cccc(-c2nc(C(N)=O)c3[nH]c(=O)n(-c4cccc(Cl)c4)c3n2)c1OC	0	0	0	0	?	14.7µM
COc1ccc(NC(=O)c2ccc3c(c2)OCO3)cc1	33	0	0	0	?	0
COc1ccc(Nc2c3c(c(C#N)c4nc5ccccc5n24)CCC3)cc1	0	0	0	0	9.28µM	?
Cc1ccc(NP(=O)(Nc2ccc(C)cc2)Nc2ccc(C)cc2)cc1	0	0	-	0	?	11.7µM
COc1ccc(S(=O)(=O)N2CCN(C)CC2)cc1C(=O)Nc1ccccc1	0	0	0	0	?	0
CN(/N=C/c1ccncc1)c1cnn(-c2ccc(F)c(Cl)c2)c(=O)c1Cl	27.1	46.3	0	0	0	?
N#Cc1ccccc1Oc1ccccc1C=O	0	0	0	0	0	0
CCOC(Cn1c(SCc2cc(C(C)=O)ccc2OC)nc2ccccc2c1=O)OCC	0	0	0	0	0	0
COc1ccc(-c2csc(Nc3ccc(S(=O)(=O)Nc4cc(C)on4)cc3)n2)cc1C	0	0	0	-	?	?
O=C(Nc1nc(-c2ccc(Br)cc2)cs1)c1cccnc1	0	0	0	0	0	0
Cc1ccc(-c2nnc(Nc3ccc(C(N)=O)cc3)c3ccccc23)cc1S(N)(=O)=O	-	-	-	0	-	-
CCCCCCCCCCCCCCCC[n+]1ccccc1	-	-	-	-	1.5µM	3.8µM
COc1ccc(OC)c(S(=O)(=O)N2CCC(C(=O)NCc3cccnc3)CC2)c1	0	0	0	0	?	0
O=C(CC1C(=O)NCCN1Cc1ccc(Cl)c(F)c1)NCCc1cccnc1 (stereo unspecified)	0	0	0	45µM	0	0
Cc1csc(NC(=O)c2ccc(Br)s2)n1	43	137	0	0	0	0
CC(C)CN(CCNC(=O)CCN1N=C(c2ccccc2)CCC1=O)CC(C)C	-	-	-	0	-	-
SMILES	CHX counter	Shiga inhibitor	NS1 function inh	Sm TGR block	Pf growth 96h	Pf growth 48h
CCOc1ccccc1CNC(=O)C1CCN(S(=O)(=O)c2c(C)noc2/C=C/c2ccccc2F)CC1	-	-	-	0	-	-
COc1cccc(CN2CCN(c3cccc(C(F)(F)F)c3)CC2)c1OC	0	0	0	0	-	0
COc1cc([N+](=O)[O-])c(OC)cc1SCc1n[nH]c(=S)n1-c1ccc(C)cc1	0	0	0	0	0	0
Cc1nnc(NC(=O)c2nc(SC(C)C)ncc2Cl)s1	-	-	-	0	-	-
C=C(C)COc1ccc(-c2[nH]ncc2-c2ccccc2OC)c(O)c1	0	0	0	0	0	3.3µM
Cc1ccc(C(=O)N2CC(=O)Nc3ccc(F)cc3C2c2ccccc2)cc1 (stereo unspecified)	0	0	0	0	?	?
N#Cc1cc2sc3nc4ccccc4n3c2cc1C#N	0	0	0	0	-	0
CCCCCCNC(=O)c1cc(-c2ccco2)nc2ccccc12	0	0	0	3.16µM	?	0
Cn1c(O)c(N=Nc2ccc(F)cc2)c2ccccc21	39.8	0	-	0	0	0
Cc1ccc(Cn2nc(C)c(NC(=O)c3nn(C)cc3Cl)c2C)cc1	0	0	0	0	0	0
CCOC(=O)c1cccc(Nc2c3c(nc4ccccc24)CCC3)c1	-	-	-	0	-	-
Cc1nc2cc(NCc3nc4ccccc4n3Cc3ccccc3)ccc2n1C	27	44	0	0	0	0
